# Source: PubChem BioAssay (NCATS)
# Results filed as inconclusive are left out. Entries that show only a call come without a potency. Activity calls are given as the source filed them. Calls follow the shape of the dose curve; as a rule, active = well fitted curve in the direction sought with a large enough effect; inconclusive = small, poorly fitted or top-dose-only effect, or another doubt; inactive = no such curve, though single readings can be large; an effect the other way counts as inactive or inconclusive.
# Test: qHTS for Inhibitors of Plasmodium falciparum (DD2) proliferation (AID 504314);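 also: parasite DNA measured by SYBR Green fluorescence after red cell lysis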
# Settings: P. falciparum Dd2 in erythrocytes, SYBR Green growth, 72 h; series mostly up to 1.12 µM
# Procedure, shortened: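 SYBR Green DNA-fluorescence growth assay: infected RBCs at 0.3% parasitemia, 2.5% hematocrit, 72 h compound exposure, 37C, 5% CO2; overnight lysis with dye at RT; normalized to 0.29 uM artemisinin and vehicle.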
row,Structure (SMILES),Potency
1,COC(=O)CCC(=O)OC1(C)C(=O)C=C2C=C(C3CC3)N(CC(C)C)C=C2C1=O (stereo unspecified),inactive
2,COC(=O)C1=C(C(=O)OC)[C@@H]2Nc3ccccc3[C@@]23C[C@@H](C(=O)OC)N(S(=O)(=O)c2ccc4c(c2)OCCN4C)C3=N1,inactive
3,COC(=O)C1=C(C)N(Cc2ccccc2)C(=O)N[C@H]1c1cccs1,inactive
4,COC/C=C/C1=CC2=CC(=O)C(C)(OC(=O)c3cnc4ccccc4n3)C(=O)C2=CN1CCCOC(C)C (stereo unspecified),inactive
5,CC#CCN1c2ccccc2[C@]23C[C@@H](C(=O)OC)N=C2NC(C(=O)OC)=C(C(=O)OC)[C@H]13,inactive
6,COC(=O)CCCC1=CC2=CC(=O)C(C)(OC(=O)c3cccs3)C(=O)C2=CN1c1ccccc1 (stereo unspecified),inactive
7,COC(=O)C1=C(C(=O)OC)[C@@H]2N(C)c3ccccc3[C@@]23C[C@@H](CO)N(C(=O)c2ccco2)C3=N1,inactive

# Test: qHTS for Inhibitors of Plasmodium falciparum (GB4) proliferation (AID 504315); also: nearly all actives have a fitted effect of over 50% in size; also: potency is read from the fitted curve at half-maximal effect
# Settings: P. falciparum GB4 in erythrocytes, SYBR Green DNA, 72 h; series mostly up to 6.7 µM
# Procedure, shortened: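 Parasite growth measured as SYBR Green DNA fluorescence (ex 485, em 535 nm) after overnight lysis following 72 h culture at 37 °C, 0.3% parasitemia, 2.5% hematocrit. Values normalized against DMSO and 0.29 uM artemisinin controls, with plate-stack correction.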
row,Structure (SMILES),Potency
1,C=CCN1c2ccccc2[C@]23C[C@@H](C(=O)OC)N(C(=O)CC(C)C)C2=NC(C(=O)OC)=C(C(=O)OC)[C@H]13,inactive
2,COC(=O)C1=C(C(=O)OC)[C@@H]2N(C)c3ccccc3[C@@]23C[C@@H](C(=O)OC)N(S(=O)(=O)c2ccc([N+](=O)[O-])cc2)C3=N1,1.69 µM (active)
3,CCN1C(=O)N[C@@H](c2ccco2)C(C(C)=O)=C1C,inactive
4,CCCCC1=CC2=CC(=O)C(C)(OC(=O)CC)C(=O)C2=CN1C1CCCCC1 (stereo unspecified),inactive
5,COCC(=O)N1CCc2nc(-c3ccc(OC)cc3C)c3c(c2C1)CO[C@@H](c1ccccc1)C3,inactive
6,C=CCN1c2ccccc2[C@]23C[C@@H](C(=O)OC)N(S(=O)(=O)c4ccc([N+](=O)[O-])cc4)C2=NC(C(=O)OC)=C(C(=O)OC)[C@H]13,1.51 µM (active)
7,CCCCc1nc2c(c3c1C[C@H](C)OC3)CN(C(=O)N[C@H](C(=O)OC)C(C)C)CC2,inactive
8,CCCCC1=CC2=C(c3ccco3)C(=O)C(C)(OC(=O)c3ccc(OC)cc3)C(=O)C2=CN1CCCCO (stereo unspecified),inactive
9,CC#CCN1c2ccccc2[C@]23C[C@@H](C(=O)OC)N(S(=O)(=O)c4ccc(C(F)(F)F)cc4)C2=NC(C(=O)OC)=C(C(=O)OC)[C@H]13,1.9 µM (active)
10,COC(=O)C1=C(C(=O)OC)[C@@H]2Nc3ccccc3[C@@]23C[C@@H](C(=O)OC)N(S(=O)(=O)c2ccc(Br)cc2)C3=N1,1.9 µM (active)
11,CC#CCN1c2ccccc2[C@]23C[C@@H](C(=O)OC)N(S(=O)(=O)c4ccc(Br)cc4)C2=NC(C(=O)OC)=C(C(=O)OC)[C@H]13,1.69 µM (active)
12,C=CC[C@]1(C(=O)OC)C=C[C@H](C)[C@@H](c2ccccc2)N1C(=O)C(F)(F)F,inactive
13,CCOC(=O)CN1C(=O)NC(c2cccc(C(F)(F)F)c2)C(C(C)=O)=C1C (stereo unspecified),inactive
14,CC1(OC(=O)CCc2ccccc2)C(=O)C=C2C=C(c3ccc(C#N)cc3)N(C3CCCCC3)C=C2C1=O (stereo unspecified),inactive
15,C[C@H]1Cc2c(-c3ccccc3)nc3c(c2CO1)CN(C(=O)C1CCCCC1)CC3,inactive
16,CC#CCN1c2ccccc2[C@]23C[C@@H](C(=O)OC)N(S(=O)(=O)c4ccc(C)cc4)C2=NC(C(=O)OC)=C(C(=O)OC)[C@H]13,1.69 µM (active)
17,Nc1ccccc1C(=O)C=Cc1ccccc1,inactive
18,COC(=O)C1=C(C(=O)OC)[C@@H]2N(C)c3ccc(OC)cc3[C@@]23C[C@@H](C(=O)OC)N(C(=O)c2ccc(Br)cc2)C3=N1,inactive
19,COC/C=C/C1=CC2=CC(=O)C(C)(OC(=O)c3cnc4ccccc4n3)C(=O)C2=CN1c1cccc(C#N)c1 (stereo unspecified),inactive
20,COC(=O)C1=C(C(=O)OC)[C@@H]2N(C)c3ccccc3[C@@]23C[C@@H](C(=O)OC)N(S(=O)(=O)c2ccc(Br)cc2)C3=N1,2.13 µM (active)

row,Structure (SMILES),Potency
1,CCCCC1=CC2=CC(=O)C(C)(OC(=O)CC)C(=O)C2=CN1Cc1ccco1 (stereo unspecified),inactive
2,COC(=O)CCC(=O)OC1(C)C(=O)C2=CN(CC3CC3)C(c3ccc(OC)cc3)=CC2=C(Br)C1=O (stereo unspecified),inactive
3,COC(=O)CCCC1=CC2=CC(=O)C(C)(OC(=O)c3cccs3)C(=O)C2=CN1CCCCO (stereo unspecified),inactive
4,COC(=O)C1=C(C)N(Cc2ccccc2)C(=O)NC1c1ccco1 (stereo unspecified),inactive
5,CC#CCN1c2ccccc2[C@]23C[C@@H](C(=O)OC)N(S(=O)(=O)c4ccc(OC)cc4)C2=NC(C(=O)OC)=C(C(=O)OC)[C@H]13,2.13 µM (active)
6,C=CC1=C2C=C(C3CC3)N(CCCCO)C=C2C(=O)C(C)(OC(=O)c2ccco2)C1=O (stereo unspecified),inactive
7,COC(=O)CCC(=O)OC1(C)C(=O)C2=CN(CC(C)C)C(c3ccc(OC)cc3)=CC2=C(Br)C1=O (stereo unspecified),inactive
8,CCN1C(=O)N[C@@H](c2cccc(F)c2)C(C(=O)OC)=C1C,inactive
9,COC(=O)CCCC1=CC2=CC(=O)C(C)(OC(=O)c3cccs3)C(=O)C2=CN1Cc1ccc2c(c1)OCO2 (stereo unspecified),inactive
10,COCCN1C(=O)N[C@@H](c2cccc(F)c2)C(C(C)=O)=C1C,inactive
11,CC(CCN1CCCc2nc(C)c(C)cc21)=NO[C@H](C)c1cn([C@@H]2COC[C@@H]2O)nn1,inactive
12,COC(=O)C1=C(C(=O)OC)[C@@H]2N(C)c3ccccc3[C@@]23C[C@@H](C(=O)OC)N(S(=O)(=O)c2ccc(C(F)(F)F)cc2)C3=N1,2.13 µM (active)
13,COC(=O)CCC(=O)OC1(C)C(=O)C=C2C=C(C3CC3)N(CC(C)C)C=C2C1=O (stereo unspecified),inactive
14,COC(=O)C1=C(C(=O)OC)[C@@H]2Nc3ccccc3[C@@]23C[C@@H](C(=O)OC)N(S(=O)(=O)c2ccc4c(c2)OCCN4C)C3=N1,1.69 µM (active)
15,COC(=O)C1=C(C)N(Cc2ccccc2)C(=O)N[C@H]1c1cccs1,inactive
16,COC/C=C/C1=CC2=CC(=O)C(C)(OC(=O)c3cnc4ccccc4n3)C(=O)C2=CN1CCCOC(C)C (stereo unspecified),inactive
17,CC#CCN1c2ccccc2[C@]23C[C@@H](C(=O)OC)N=C2NC(C(=O)OC)=C(C(=O)OC)[C@H]13,inactive
18,COC(=O)CCCC1=CC2=CC(=O)C(C)(OC(=O)c3cccs3)C(=O)C2=CN1c1ccccc1 (stereo unspecified),inactive
19,COC(=O)C1=C(C(=O)OC)[C@@H]2N(C)c3ccccc3[C@@]23C[C@@H](CO)N(C(=O)c2ccco2)C3=N1,inactive
